Assay outcomes as filed in PubChem.
Hits are enriched below; roughly 19% of the tested compounds scored in any of these assays.
TDP1 cell noCPT = qHTS for Inhibitors of human tyrosyl-DNA phosphodiesterase 1 (TDP1): qHTS in cells in absence of CPT; DT40 Tdp1-/- hTDP1 cells, no CPT, ATP luminescence, 48 h; Potency, µM (series often up to 46.2 µM), for the others: at the top dose activity change, negative = growth inhibition, most hits filed as inhibitors; 15% of 420,000 active; AID 686978, 2013; also: potency is read from the fitted curve at half-maximal effect; nearly all actives have a fitted effect of over 55% in size
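Chicken DT40 Tdp1-/- cells stably complemented with human TDP1 were seeded at 400 cells/well with DMSO in place of 20 nM camptothecin. After compound pinning, cells grew at least 48 hr at 37 °C; viability read by CellTiter-Glo luminescence.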
HT1080NT lethal = kills 2HG-producing HT-1080-NT fibrosarcoma cells | Potency, µM (titrated, usually from 46.1 µM), inactives show at the top dose activity, negative = less viability, usual class: cytotoxic | 1.6% of 360,000 active | HT-1080-NT fibrosarcoma viability, CellTiter-Glo ATP luminescence, 48 h;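 also: NT is the 2HG producing partner of a matched IDH1 knockdown line; potency is read from the fitted curve at half-maximal effect; 0% = DMSO-treated cells and -100% = media-only wells without cells; nearly all actives have a fitted effect of over 55% in size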
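A 48-hour cytotoxicity screen used HT-1080-NT cells plated 2 hours before compound delivery. ATP-based CellTiter-Glo luminescence measured viability, normalized to DMSO and no-cell controls.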
uPA generation = blocks generation of uPA at the cell surface | cell surface uPA generation assay, qHTS | Potency, µM (highest dose often 38.3 µM), for inactives: top-dose activity change, negative = inhibition, hits mostly inhibitors | 0.31% of 330,000 active; active = well fitted inhibition curve with a large enough effect; inconclusive = small, poorly fitted or top-dose-only effect; inactive = no such curve, though single readings can be large or run the other way; tested in mouse RAW 264.7 cells; also: potency is read from the fitted curve at half-maximal effect; nearly all actives have a fitted effect of over 55% in size
IL1B secr inh = inflammasome signaling inhibition, IL-1 beta readout; AID 743279; THP-1 LPS/ATP IL-1B secretion, AlphaLISA, 16 h; active compounds read low; 4.7% of 360,000 active; activity change, % at 57.5 µM; in the data active = activity change below about -50%; inconclusive = mostly about -30% to -49%
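THP-1 cells pretreated 1 hr with compounds (up to 57.5 uM final), then stimulated with LPS (250 ng/mL final) plus ATP (1.25 mM final); secreted IL-1B measured by AlphaLISA after 16 hr, decreased signal indicating inhibition.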
TDP1 cell CPT = growth inhibition of DT40 Tdp1-/-;hTDP1 cells with camptothecin (screen for TDP1 inhibitors); chicken DT40 Tdp1-/-;hTDP1 cells + 20 nM CPT, ATP luminescence, 48 h; Potency, µM (titrated, usually from 46.2 µM), for the others: at the top dose activity change, negative = growth inhibition, usual class: inhibitors; 12% of 420,000 active; also: potency is read from the fitted curve at half-maximal effect; nearly all actives have a fitted effect of over 55% in size
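Chicken DT40 Tdp1-/- cells stably complemented with human TDP1 were seeded at 400 cells/well in medium containing 20 nM camptothecin, exposed to pin-transferred compounds, and grown at 37 °C for at least 48 hr. Viability was read as ATP luminescence.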
HT1080 IDH1KD tx = toxicity to HT-1080 IDH1 knockdown cells (counter line) | Potency, µM (doses to about 46.1 µM), without a hit: at the top dose activity, negative = toxicity, actives largely listed as cytotoxic | HT-1080 IDH1 knockdown viability, ATP luminescence, 48 h | 2% of 360,000 active;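 also: potency is read from the fitted curve at half-maximal effect; 0% = DMSO wells and -100% = cell-free medium wells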
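Cytotoxicity counter-line: IDH1KD HT-1080, 48 h, CellTiter-Glo. Curves classed by r2, magnitude and activity.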
Starred values were filed as active, the others as inactive; u = inconclusive; x = no result given. Unless noted, calls follow the shape of the dose curve; as a rule, active = well fitted curve in the direction sought with a large enough effect; inconclusive = small, poorly fitted or top-dose-only effect, or another doubt; inactive = no such curve, though single readings can be large; an effect the other way counts as inactive or inconclusive. Unless noted, % is scaled to controls: 0 for no effect and ±100 for the full control effect.

SMILES | TDP1 cell noCPT | HT1080NT lethal | uPA generation | IL1B secr inh | TDP1 cell CPT | HT1080 IDH1KD tx
CCOCCCNC(=S)NCCNc1nc2c(C)cccc2cc1C#N | u | u | 6% | -12 | u | 0%
O=C(COC(=O)CNS(=O)(=O)c1ccc(Br)cc1Cl)NC1CCCC1 | -17% | -4% | -6% | u | -14% | -6%
CCc1ccccc1NC(=O)Cn1nc(C)c2nn(-c3ccc(Cl)cc3)c(C)c2c1=O | 15µM* | x | x | x | u | x
COc1ccccc1NC(=O)c1cnc(SCC(=O)NCC2CCCO2)n(C)c1=O (stereo not drawn) | u | -40% | -4% | -97* | 10µM* | -23%
COc1cc([N+](=O)[O-])cc(/C=N/NC(=O)C(C)Nc2cccc(C)c2)c1O (stereo not drawn) | u | -10% | -1% | 0 | 1% | -16%
O=C(NCc1ccncc1)[C@@H]1CCCN1C(=O)[C@@H]1CCCN1C(=O)c1cccc2ccccc12 | -26% | 4% | x | -103* | -25% | 3%
Cc1ccccc1NC(=O)/C=C/c1cccs1 | u | -19% | -3% | -25 | u | -20%
CC(=O)c1cccc(NS(=O)(=O)c2ccc3[nH]c4c(c3c2)CCCCC4)c1 | 16µM* | x | x | x | 21µM* | x
CCC(C)c1ccccc1OCCCNC1CCCC1 (stereo not drawn) | 18µM* | -27% | u | -70* | u | -24%
COc1ccc(NC(=O)CN2C(=O)COc3ccc(S(=O)(=O)N4CCCCC4)cc32)cc1OC | u | 0% | -2% | -4 | u | 2%
O=C(c1cccnc1)N1C2CCC1CC(O)(c1ccc(F)cc1)C2 (stereo not drawn) | -1% | -10% | 7% | 17 | -2% | 20%
COCCNC(=O)Cn1cc(/C=N/NC(=O)c2ccc(Oc3ccc(O)cc3)cc2)c2ccccc21 | -6% | -5% | 2% | -70* | 10% | -21%
CCOC(=O)c1[nH]c2ccc(F)cc2c1NC(=O)Nc1ccccc1OC | u | -7% | -11% | 32 | -13% | -28%
COc1ccc(/C=C2/C(=O)ON=C2C)cc1Cl | u | -23% | 0% | -25 | u | -9%
O=C(NCc1ccccc1Cl)c1nnc(Cc2ccc(Cl)cc2)o1 | -16% | x | x | x | -1% | x
CC12COC3(P(=O)(c4ccccc4)c4ccccc4)CC1CCC23CP(=O)(c1ccccc1)c1ccccc1 (stereo not drawn) | u | -19% | -2% | -52* | u | u
CCN(CC1COc2ccccc2O1)S(=O)(=O)c1ccc(C)cc1 (stereo not drawn) | u | 0% | -2% | -1 | u | -16%
O=C(C[C@H]1C/C=C/CC[C@@H](Cc2ccc(F)cc2)C(=O)O[C@@H](c2ccccc2)CNC1=O)NCCO | u | 0% | 6% | 11 | u | 1%
COc1cc(CNC(=O)c2cc(-c3cc(OC)ccc3Cl)n[nH]2)cc(OC)c1 | -22% | -6% | x | 53 | u | 1%
COc1ccc([C@@H]2[C@@H]3C(=O)N(C(C)(C)C)C(=O)[C@@H]3[C@]3(Cc4ccccc4)C(=O)N(c4ccc(Br)cc4)C(=O)N23)cc1 | 23µM* | -4% | -6% | 0 | 23µM* | 2%
Cc1ccc(-n2ncc(C(=O)NCCc3c[nH]c4ccccc34)c2C2CCN(C(=O)OC(C)(C)C)CC2)cc1C | u | x | x | x | 16µM* | x
CCc1nc2c(OCCn3cccc3)cccn2c1N(C)C(=O)c1ccc(OC)cc1 | -5% | 7% | x | -4 | 6% | 14%
